This passage reports outcome and AC50 results from PubChem BioAssay (EPA / NIEHS).

Active and inactive are the calls of the source. The calls were made as follows: active = hit-call score of the fitted dose curve at least 0.9, where 1 is the maximum; inactive = score below 0.9.

Read-out in this assay: Alkaline Phosphatase, Placental (ALPP) gene, ALPP (gene 250)
Briefly: LTEA_HepaRG_ALPP: Life Technologies and Expression Analysis (LTEA) Assay for Alkaline Phosphatase, Placental (ALPP) gene using HepaRG (AID 2283468).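 As to AC50: ALPP transcript by TaqMan qRT-PCR normalized to ACTB GAPDH and POLR2A.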 To be noted: mRNA level, 48 h; actives raise or lower the signal. On the procedure:
LTEA_HepaRG is a cell based, multiplexed-readout assay that uses HepaRG, a human liver cell line, with measurements taken at 48 hours after chemical dosing on a 96-well plate.LTEA_HepaRG_ALPP is one of 102 assay component(s) measured in the LTEA HepaRG cell culture assay. It is a marker of Cell proliferation, survival, death.Data from the assay component LTEA_HepaRG_ALPP was analyzed into 1 endpoint. This assay endpoint, LTEA_HepaRG_ALPP, was analyzed with bidirectional fitting relative to DMSO as the negative control and baseline of activity. Using a type of inducible reporter, measures of mRNA induction for gain or loss-of-signal activity can be used to understand regulation of transcription factor activity. To generalize the intended target to other relatable targets, this assay endpoint is annotated to the phosphatase intended target family, where the subfamily is Cell proliferation, survival, death.
A total of 1060 chemcials from the ToxCast library were tested in eight-point concentration-response experiments. Cell culture and cytotoxicity assays were conducted at Thermo Fisher Scientific's Custom Services facility (Madison, WI). A single lot of human HepaRG cells (Thermo Fisher Scientific, Frederick, MD) was used for the cell culture experiments. 96-well format collagen type I coated plates of human HepaRG cells were prepared using established methods. Briefly, cryopreserved HepaRG cells were thawed, plated at a density of approximately 100,000 cells/well in HepaRG Thaw, Plate, and General Purpose media (HPRG770, Thermo Fisher Scientific), and incubated for 48 hours. 0.5% DMSO was selected as vehicle control to balance the requisite need of DMSO in HepaRG cultures to maintain differentiation (for example, baseline metabolism, proportions of hepatocytes vs. cholangiocytes), while enabling further hepatic receptor pathway activation (for example, PXR and CAR) in response to chemical exposure. 48 hours after plating, the culture medium was replaced with HepaRG Serum-Free Incudtion Media. Cells were exposed to each test chemical in duplicate and maintained in CO2 incubators for another 48 hours. Chemical plates were thawed to room temperature and 200x concentrations of treatment groups were prepared. 8-point conentration-reponse curves were made with the highest exposure at 100 uM, followed by half-log dilutions, all in 0.5% DMSO. Each test plate contained variouse controls, induction positive controls (1mM phenobarbital), cytotoxicity positive controls ([…] aflatoxin B1), vehicle controls (0.5% DMSO), and total lysis controls (0.5% DMSO). Cell morphology images were taken using an Essen IncuCyte FLR automated microscope, with six 96-well plates imaged in about 24 minutes. Images were captured and exported and JPEG files. Spent culture media was transfered to black-well plates for the LDH assay, and remaining media was sorted at -80 C for later use. Cells were treated with RLT buffer and frozen until shipped for gene expression analysis. Total RNA was isolated from the cell suspension in 75 uL of Buffer RLT (Qiagen, Germantown, MD 20874) by Quintiles/Expression Analysis (Durham, NC) using a custom isolation procedure. Total RNA from each plate well was transferred to a preamplification plate. Fluidigm's 96.96 Dynamic ArrayTM (Fluidigm, Amsterdam, the Netherlands) technology was used for gene expression analyses by quantitative reverse transcription polymerase chain reaction (qRT-PCR, performed by Quintiles/Expression Analysis, Durham, NC)89. Standard TaqManTM Assays (Applied Biosystems/ThermoFisher Scientific, Foster City, CA) were used to assess the expression of 93 genes selected based on their selectivity and sensitivity to important hepatic receptors known to be modulated by environmental chemicals; importance in human hepatocyte functionality; and hepatotoxicity. […]
As to `Clc1cccc(C(Cl)(Cl)Cl)n1`, the call was inactive.

For `CN=C=S`, the compound was classed as inactive.

As to `CC(C)Nc1nc(Cl)nc(NC(C)C)n1`, the result was inactive.

For `N#Cc1c[nH]cc1-c1cccc2c1OC(F)(F)O2`, the AC50 was 10 µM (active).

In the case of `CO/N=C(/C1=NOCCO1)c1ccccc1Oc1ncnc(Oc2ccccc2Cl)c1F`, the AC50 was 5.39 µM (active).

As to `CS(=O)(=O)c1cc(C(F)(F)F)ccc1C(=O)c1cnoc1C1CC1`, the call was inactive.

For the compound `C=CCOC(=O)C(C)(C)OC(=O)c1cc(-n2c(=O)cc(C(F)(F)F)n(C)c2=O)ccc1Cl`, the compound was called inactive.

In the case of `CCOc1cc(C(C)(C)C)ccc1C1COC(c2c(F)cccc2F)=N1` (stereo not given), the result was inactive.

On to `Cn1c(-c2ccccc2)cc(-c2ccccc2)[n+]1C`, for which the AC50 is 50 µM (active).

On to `Nc1c(Cl)c(Cl)nc(C(=O)O)c1Cl`, for which the result was inactive.

For the compound `CCNP(=S)(OC)O/C(C)=C/C(=O)OC(C)C` (stereo not given), the call was inactive.

Consider `COc1cc(OC)nc(NC(=O)NS(=O)(=O)c2ncccc2OCC(F)(F)F)n1`, for which the result was inactive.

Consider `COC(=O)NS(=O)(=O)c1ccc(N)cc1`, for which the outcome was inactive.

`COCC(C)N(C(=O)CCl)c1c(C)csc1C` (stereo not given): the call was inactive.

As for `CS(=O)(=O)c1ccc(C(=O)C2C(=O)CCCC2=O)c([N+](=O)[O-])c1`, the result was inactive.

For `COCc1cnc(C2=NC(C)(C(C)C)C(=O)N2)c(C(=O)O)c1` (stereo not given), the call was inactive.

`CCOP(=S)(OCC)Oc1nc(Cl)n(C(C)C)n1`: the result was inactive.

In the case of `COP(=S)(OC)Oc1ccc([N+](=O)[O-])c(C)c1`, the outcome was inactive.

As to `CCSC(=O)N1CCCCCC1`, the compound was called inactive.

Consider `O=c1n(Cl)c(=O)n(Cl)c(=O)n1Cl`, for which the compound was called inactive.

On to `COCC(=O)N(c1c(C)cccc1C)C(C)C(=O)OC` (stereo not given), for which the compound was classed as inactive.

With `Cc1c(COC(=O)[C@@H]2[C@H](/C=C(\Cl)C(F)(F)F)C2(C)C)cccc1-c1ccccc1`, the compound was called inactive.

Consider `Cc1cc(C)nc(Nc2ccccc2)n1`, for which the call was inactive.

On to `CCOC(=O)C(C)OC(=O)c1cc(Oc2ccc(C(F)(F)F)cc2Cl)ccc1[N+](=O)[O-]` (stereo not given), for which the result was inactive.

As to `CC(C)N1C(=O)N(c2ccccc2)CSC1=NC(C)(C)C`, the AC50 was 78.3 µM (active).

Regarding `O=P(O)(O)CCCl`, the compound was classed as inactive.

In the case of `OC(c1ccc(Cl)cc1)(c1ccc(Cl)cc1)C(Cl)(Cl)Cl`, the call was inactive.

`CN/C(=N\[N+](=O)[O-])NCc1cnc(Cl)s1`: the result was inactive.

Take `CCCN(CC)CC1COC2(CCC(C(C)(C)C)CC2)O1` (stereo not given): the result was inactive.

Regarding `N#CN=C1SCCN1Cc1ccc(Cl)nc1`, the compound was classed as inactive.

Regarding `CCCCC(C#N)(Cn1cncn1)c1ccc(Cl)cc1` (stereo not given), the call was inactive.

Regarding `CC(C)C1(C)N=C(c2ncccc2C(=O)O)NC1=O` (stereo not given), the outcome was inactive.

As for `CC1(C)C(C(=O)OC(C#N)c2cccc(Oc3ccccc3)c2)C1(C)C` (stereo not given), the compound was called inactive.

For `CCOc1nc(C(Cl)(Cl)Cl)ns1`, the AC50 was 2.14 µM (active).

`CC(C)Oc1cccc(NC(=O)c2ccccc2C(F)(F)F)c1`: the result was inactive.

Regarding `CC1(C)CCC(=Cc2ccc(Cl)cc2)C1(O)Cn1cncn1` (stereo not given), the outcome was inactive.

Take `CCC(C)n1c(=O)[nH]c(C)c(Br)c1=O` (stereo not given): the compound was called inactive.

For the compound `COC(=O)N(C(=O)N1CO[C@@]2(C(=O)OC)Cc3cc(Cl)ccc3C2=N1)c1ccc(OC(F)(F)F)cc1`, the result was inactive.

Turning to `CCOc1nc(F)cc2nc(S(=O)(=O)Nc3c(Cl)cccc3Cl)nn12`, the compound was classed as inactive.

Turning to `COc1cc(Cl)c(OC)cc1Cl`, the result was inactive.

Broadly, the AC50 is the midpoint of the concentration-response curve, whichever way the signal moves.
